About 83,000 compounds went through this panel and 20% of them were active in at least one assay; those are over-represented in the sample as a whole.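 Results are percent growth after 48 hours of single-concentration exposure. 100 means growth as in untreated cells, lower positive values show inhibition; negative values down to -100 show cell death.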 Activity calls are given as the source filed them. The calls were made as follows: active = growth percent below 10; inactive = the rest.
Test system: MDA-MB-468 breast
Test: NCI-60 one-dose screen, 48 h (100 = growth as untreated, 0 = no growth, -100 = all killed)
Conditions: 10 µM unless noted

| SMILES | growth |
| --- | --- |
| O=C(CSc1nnc(-c2cc3c([nH]c4ccccc43)c(-c3cccc(O)c3)n2)n1-c1ccccc1)c1ccccc1 | 63% (inactive) |
| C[N+](C)(CCOC(c1ccccc1)c1ccccc1)CC(=O)OCc1ccccc1 | 100% (inactive) |
| CC1(C)CC[C@]2(C(=O)N3CCOCC3)CC[C@]3(C)C(=CC[C@@H]4[C@@]5(C)C/C(=C/c6ccco6)C(=O)C(C)(C)[C@@H]5CC[C@]43C)[C@@H]2C1 | 82.3% (inactive) |
| CN1CCN(S(=O)(=O)O[C@@H]2C(=O)N(c3cc4c5ccccc5ccc4c4ccccc34)[C@H]2c2ccc(F)cn2)CC1 | 90.8% (inactive) |
| O=c1cc(-c2ccc3c(c2)OCCO3)oc2cc(Cl)ccc12 | 66.4% (inactive) |
| COC(=O)c1c2c(c[n+]([O-])c1C)C(=O)C=CC2=O | -17.2% (active) |
| N#Cc1c(-c2ccccc2)nc(SCC(O)CN2CCOCC2)nc1N1CCOCC1 (stereo not drawn) | 76.7% (inactive) |
| N=C(N)c1ccc(-c2ccc(-c3cncc4ccccc34)s2)s1 | -72% (active) |
| CC(C)c1ccc(C(C)C(=O)N(CC2=C(C(C)c3ccccn3)c3ccccc3C2)C(C)C)cc1 (stereo not drawn) | 24.9% (inactive) |
| COC(=O)/C=C1\Sc2cc(F)ccc2NC1=O | 99.8% (inactive) |
| CCCCCc1ccc(S(=O)(=O)Nc2cccc(-c3csc(NC(=O)CNCCN(C)C)n3)c2)cc1 | 82.9% (inactive) |
| Cc1ccc2nc(NC(=O)CSc3nc(Cl)c(C#N)c(-c4ccccc4)n3)sc2c1 | 87.5% (inactive) |
| COC(=O)CNC(=O)[C@]12CCC(C)(C)C[C@H]1C1=CC[C@@H]3[C@@]4(C)Cc5c([nH]c6ccccc56)C(C)(C)[C@@H]4CC[C@@]3(C)[C@]1(C)CC2 | 102% (inactive) |
